D3 antag = D3 dopamine receptor (human) antagonism; P35462; D3R cells, DiscoveRx beta-arrestin luminescence, antagonist mode; active compounds read low; max response, negative = inhibition, %; 2.5% of 360,000 active; AID 652054; in the data active = max response below about -50%; inconclusive = no clear call, values can overlap the other calls; also: % is scaled to controls: 0 for no effect and ±100 for the full control effect
Target sequence (P35462 whole entry, looked up): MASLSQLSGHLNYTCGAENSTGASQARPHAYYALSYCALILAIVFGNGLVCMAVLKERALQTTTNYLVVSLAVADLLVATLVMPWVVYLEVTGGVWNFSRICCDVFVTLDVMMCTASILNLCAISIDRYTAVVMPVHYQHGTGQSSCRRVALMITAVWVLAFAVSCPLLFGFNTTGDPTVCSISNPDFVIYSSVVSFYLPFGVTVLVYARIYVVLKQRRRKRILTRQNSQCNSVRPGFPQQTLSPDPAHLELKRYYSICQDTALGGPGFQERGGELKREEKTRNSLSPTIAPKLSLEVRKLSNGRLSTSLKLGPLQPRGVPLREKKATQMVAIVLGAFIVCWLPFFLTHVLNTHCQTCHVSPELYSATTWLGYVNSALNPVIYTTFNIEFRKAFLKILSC
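Cells expressing the human receptor were seeded at 1500 cells/well, incubated overnight at 37 degrees C in 5% CO2, then exposed to library compounds with dopamine controls for 90 minutes at 37 degrees C before luminescent detection.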
PTHR1 agonist = PTHR1 (human) receptor agonism | Potency, µM (highest dose often 115 µM), for inactives: top-dose activation, hits mostly activators | HEK293 GP2 PTHR1 cells, GloSensor cAMP luminescence, 1 h | 0.075% of 410,000 active | Q03431 | AID 743266; also: potency is read from the fitted curve at half-maximal effect; nearly all actives have a fitted effect of over 55% in size
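HEK-293-derived GP2 cells expressing PTHR1 and a GloSensor cAMP reporter, 3,000/well, plated overnight, given luciferin plus IBMX (each 0.5 mM as added) for 1 h at 37 °C, then compound for 1 h at 37 °C. Luminescence was read after 15 min at room temperature.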
a7 integrin act = integrin-mediated muscular dystrophy alleviation activation; alpha7betagal myoblasts, beta-gal FDG fluorescence, 48 h; Potency, µM (titrated, usually from 38.3 µM), inactives show at the highest dose activation, actives largely listed as activators; 0.064% of 350,000 active;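 also: potency is read from the fitted curve at half-maximal effect; 100% = response of the positive control SU9516; nearly all actives have a fitted effect of over 60% in size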
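Alpha7betagal+/- myoblasts (passage 13) were plated 16-24 hr, then exposed to compounds (1:260 dilution of DMSO stock) for 48 hours at 37C. After MPER lysis, β-galactosidase reporter activity was read as FDG fluorescence (ex 480/em 540) after 30 minutes.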
D3 ag = D3 dopamine receptor (human) agonism; 0.58% of 410,000 active; D3R DiscoveRx beta-arrestin cells, luminescence, 90 min; max activation, %; P35462; AID 652048; in the data active = max activation above about 30%; also: 0% is about no effect
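Cells at 1500/well, incubated overnight, then treated with pinned compounds (dopamine as control) for 90 min at 37 degrees C. DiscoveRx reagent added for 30 - 60 minutes at room temperature; luminescence read.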
MBNL1-CUG inh = blocks human MBNL1 binding to CUG repeat RNA. 0.036% of 280,000 active. Q9NR56. TR-FRET MBNL1-His/biotin-(CUG)12 binding, 665/545 ratio. Potency, µM (doses to about 57.5 µM), for inactives: at the highest dose activity change, negative = inhibition, most hits filed as inhibitors; active = well fitted inhibition curve with a large enough effect in the signal ratio, with a control signal flat, not every such curve was filed as active; inconclusive = small, poorly fitted or top-dose-only effect, or effect the other way, or a change in a side signal; inactive = no such curve, though single readings can be large or run the other way; the % refers to the signal ratio; also: potency is read from the fitted curve at half-maximal effect; % is scaled to controls: 0 for no effect and ±100 for the full control effect
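Inhibition of protein-RNA binding appears as loss of TR-FRET between terbium anti-His antibody on MBNL1-His and streptavidin-XL665 on biotin-(CUG)12. Activity is normalized to buffer-only and uninhibited-complex controls.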
CBFb RUNX1 block = inhibitors of human CBF-beta and RUNX1 interaction; Q01196+Q13951; AlphaScreen CBFb-His/RUNX1-biotin binding, biochemical; Potency, µM (series often up to 59.8 µM), for inactives: at the highest dose activity, negative = inhibition, hits mostly inhibitors; 230,000 tested, under 10 active; AID 1477; also: % of control where 0% means no effect
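CBF-beta (His) and RUNX1 (biotin), 30 nM each; 20 min preassociation; + compound, 15 min; + beads 50 ng each (Ni, streptavidin), 90 min; RT; AlphaScreen read.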
An asterisk follows results filed as active; i = inactive; ? = inconclusive; . = no result given; ! = a repeat was not active; [ ] = dose if it differs, or a comment. Most compounds without a hit are left out; they make up all but 2.8% or so of the library. Unless noted, calls follow the shape of the dose curve; as a rule, active = well fitted curve in the direction sought with a large enough effect; inconclusive = small, poorly fitted or top-dose-only effect, or another doubt; inactive = no such curve, though single readings can be large; an effect the other way counts as inactive or inconclusive.

SMILES | D3 antag | PTHR1 agonist | a7 integrin act | D3 ag | MBNL1-CUG inh | CBFb RUNX1 block
Cc1cc(NCc2ccccc2)nc2ccccc12 | -57.3* | -13.1%[57.5 µM] | 6.5% | -5.1 | -12.7% | 15.4%
CN(c1ccccc1)S(=O)(=O)c1ccc2c(c1)OCCO2 | -11.3 | ? | -6.0% | 40.8* | . | .
C#CCOCCOCCOCCNc1nc(N2CCN(C(=O)CCCCCCCCCCNC(=O)Cn3cc(C[C@@H](C)O)nn3)CC2)nc(N2CCN(C(=O)CCCCCCCCCCNC(=O)[C@H](CCCCN)n3cc(C[C@@H](C)CC)nn3)CC2)n1 | ? | 17.8µM* | -48.9% | -17.7 | . | .
Cc1nc(N2CCN(c3ccccn3)CC2)c2c(C)c(C(=O)N3CCN(c4cccc(Cl)c4)CC3)sc2n1 | 4.3 | -19.2% | 12.3% | -4.8 | -6.9% | .
O=C(CN1CCCC1)NC(c1ccccc1)c1ccccc1 | -7.8 | -10.4% | 6.2% | -4.6 | -20.4% | .
CSc1ncccc1C(=O)NCCc1ccccc1 | 11.6 | i | 0.0% | -11.8 | -0.3% | -0.5%
CCOC(=O)C1CCCN(C(=O)c2cnn3c(C(F)(F)F)cc(-c4ccccc4)nc23)C1 (stereo not drawn) | -20.8 | i | -0.5% | -7.6 | 20.6% | 11.2%
COc1ccccc1C(=O)N/C(=C\c1cn(C)c2ccccc12)C(=O)NCCCN1CCOCC1 | -9.2 | i | -36.4% | -1.3 | ? | .
CCOC(=O)C1CCCN(C(=O)c2cc3nc(-c4cccc(OC)c4)cc(C(F)(F)F)n3n2)C1 (stereo not drawn) | 49.7 | -26.0%[57.5 µM] | -39.5% | 51.9* | ? | 18.3%
O=C(CCN1CCN(Cc2ccccc2)CC1)NNC(=O)Nc1cccc([N+](=O)[O-])c1 | -50.5* | i | 0.0% | -16.5 | ? | .
O=C1C(Cl)=C(N2CCN(c3ccccc3[N+](=O)[O-])CC2)C(=O)c2ccccc21 | -60.3* | i | -48.9% | -16.0 | ? | ?
CCN(CC)CCOc1ccc(Br)cc1 | -119.1* | -2.4%[57.5 µM] | -15.6% | -30.7 | -4.2% | -3.0%
CCS(=O)(=O)CCSC1OC(COC(C)=O)C(OC(C)=O)C(OC(C)=O)C1OC(C)=O (stereo not drawn) | -4.8 | i | 3.7% | 1.0 | -4.6% | -0.5%
O=C(NC(c1ccc(-c2ccccc2)cc1)c1cnccn1)C1CCN(Cc2ccc3c(c2)OCO3)CC1 (stereo not drawn) | -65.8* | i | . | -9.4 | . | .
CN(C)CC1CC/C(=C\c2ccc(O)cc2)C1=O (stereo not drawn) | -61.4* | -23.5% | -58.6% | -14.3 | . | .
COC(=O)CSc1[nH]c2ccc(Br)cc2c1[N+](=O)[O-] | 7.1 | -0.4% | 38.0% | -0.7 | 4.8% | 6.1%
O=C(CSc1nc(-c2ccccc2)no1)N1CCN(c2ccc(F)cc2)CC1 | . | -24.0% | . | -12.3 | . | .
CCc1cccc(OCCCCNCCOC)c1 | -67.3* | -19.9%[57.5 µM] | -60.6% | -13.1 | -5.1% | 3.4%
O=C(CN1CCCC1)N1CCCc2ccccc21 | ? | i | -11.4% | -12.6 | -5.6% | 0.9%
O=C(NN1C(=O)c2ccccc2NC1c1ccc([N+](=O)[O-])o1)c1ccc([N+](=O)[O-])cc1 (stereo not drawn) | -61.5* | i | -58.0% | 1.0 | ? | -0.8%
O=C(CNC(=O)c1ccccc1F)N/N=C/c1cc(Br)ccc1OCc1ccccc1 | -6.8 | -13.2% | 0.0% | -6.7 | 11.8% | 2.5%
CC1Nc2ncnc(N3CCOCC3)c2N(Cc2ccc(Cl)cc2)C1=O (stereo not drawn) | ? | -3.7% | 13.4% | -2.7 | . | .
Oc1ccc(C[C@H]2CNC(=S)N2CC2CCCN2C[C@H](Cc2ccc(O)cc2)N2C[C@H](Cc3ccccc3)N(CC3CCCCC3)C2=S)cc1 (stereo partly drawn) | -63.8* | -21.9% | -40.6% | -41.1 | . | .
